# From PubChem BioAssay AID2642 (Johns Hopkins Ion Channel Center, 2010)
# About 3,900 (1.3%) of roughly 310,000 compounds were called active.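 How the source made its calls: active means compounds whose thallium flux B-score, printed positive for inhibition, exceeds three library SD while starting fluorescence stays within three; inactive means the rest.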 Shown is part of a subset that was picked to be rich in actives.
# Molecular target: Potassium voltage-gated channel subfamily KQT member 1 (Homo sapiens) (UniProt P51787)
# Test: inhibitors of human KCNQ1 channel, primary screen, cell-based, thallium flux, high-throughput (AID 2642);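 further: channel opened by potassium depolarization with thallium stimulus after 20 min compound exposure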
# Conditions: CHO-K1 KCNQ1, FluxOR thallium flux fluorescence, at 10 µM; hits give high values
# Sequence of Potassium voltage-gated channel subfamily KQT member 1 (Homo sapiens) (P51787 whole entry, looked up): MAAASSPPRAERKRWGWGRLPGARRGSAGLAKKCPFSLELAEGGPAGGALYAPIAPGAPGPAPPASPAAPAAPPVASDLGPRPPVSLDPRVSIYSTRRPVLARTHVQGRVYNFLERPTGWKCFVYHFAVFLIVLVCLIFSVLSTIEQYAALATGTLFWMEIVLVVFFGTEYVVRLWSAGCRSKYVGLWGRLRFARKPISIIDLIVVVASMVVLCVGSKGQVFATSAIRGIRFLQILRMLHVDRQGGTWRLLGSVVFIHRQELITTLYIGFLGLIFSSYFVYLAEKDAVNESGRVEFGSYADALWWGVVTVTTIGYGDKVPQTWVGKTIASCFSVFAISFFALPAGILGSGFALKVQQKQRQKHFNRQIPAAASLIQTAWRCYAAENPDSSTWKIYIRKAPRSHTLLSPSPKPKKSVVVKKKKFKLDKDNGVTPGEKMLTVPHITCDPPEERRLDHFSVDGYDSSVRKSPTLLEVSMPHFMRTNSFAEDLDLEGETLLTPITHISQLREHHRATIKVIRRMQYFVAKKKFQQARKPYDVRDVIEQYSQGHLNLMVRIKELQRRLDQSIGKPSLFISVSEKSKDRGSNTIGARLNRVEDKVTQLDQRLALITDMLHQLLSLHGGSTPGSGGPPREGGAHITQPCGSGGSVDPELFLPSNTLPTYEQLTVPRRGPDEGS
row,SMILES,B-score
1,O=C(Cn1nnc2ccccc2c1=O)Nc1cc(C(F)(F)F)ccc1N1CCOCC1,inactive
2,C/C(=N\NC(=S)NC1CCCCC1)c1ccc(C)o1,inactive
3,CC(C)(C)NC(=O)CN(Cc1cccs1)C(=O)CNS(=O)(=O)c1ccccc1,inactive
4,CC(C)[C@H](NC(=O)N1CCn2c1nc1ccccc12)C(=O)NCc1ccc2c(c1)OCO2,inactive
5,CC(=O)N1CCCc2cc(S(=O)(=O)N3CCCC(C(=O)NCc4ccc(Cl)cc4)C3)ccc21 (stereo not drawn),inactive
6,CC1CC(=S)Nc2ccccc2N1Cc1ccccc1 (stereo not drawn),inactive
7,COc1cccc(C(O)c2nc3ccccc3n2C)c1 (stereo not drawn),inactive
8,CCCCCCOC(=O)NCC(O)c1ccccc1 (stereo not drawn),inactive
9,CCOC(=O)c1nnn(-c2nonc2-n2cccc2)c1CN1CCC(C(=O)OCC)CC1,inactive
10,CCCC(C)C(=O)Nc1ccc(NC(C)=O)cc1 (stereo not drawn),inactive
11,CSc1nsc(NC(=O)Nc2ccccc2)n1,inactive
12,CC1C(=O)Nc2ccc(S(=O)(=O)N3CCN(c4ccccc4F)CC3)cc2NC1=O (stereo not drawn),inactive
13,Cc1cccc(NC(=O)NC(=S)NC(=O)c2ccccc2)c1,inactive
14,COC(=O)c1ccc(S(=O)(=O)N2CCc3ccccc3C2)cc1,inactive
15,COc1ccc(C2NC(=O)C(=O)/C2=C(\O)c2ccc(Cl)cc2)cc1OC (stereo not drawn),inactive
16,Cc1cccc(Nc2ccccc2C(=O)NCc2ccco2)c1C,9 (active)
17,COc1ccc(Nc2ncnc3ccc(Br)cc23)c(OC)c1,inactive
18,O=C(Nc1cccc(Br)c1)c1ccc2snnc2c1,inactive
19,CCN1CCN(CCNC(=O)c2ccc(/C=C3/Sc4ccccc4N(Cc4cccc(C)c4)C3=O)cc2)CC1,13 (active)
20,CC(C)C[C@H](NC(=O)N1CCn2c1nc1ccccc12)C(=O)NC1CC1,inactive
21,COc1ccccc1C(=O)NCCC(=O)NC(C)CCc1ccccc1 (stereo not drawn),inactive
22,Cc1nc(Nc2ccccc2F)c2nnn(Cc3ccccc3Cl)c2n1,inactive
23,CCn1c(SCCC(C)C)nnc1-c1c[nH]c2ccccc12,6 (active)
24,O=C(c1ccncc1)N1CCN(S(=O)(=O)c2cccc([N+](=O)[O-])c2)CC1,inactive
25,CCOC(=O)CC1COCCN1C(=O)c1cc(COc2ccc(F)c(F)c2)on1 (stereo not drawn),inactive
26,Cc1cc(C)c(S(=O)(=O)N2CCCC2CNC(=O)c2ccc3c(c2)OCO3)c(C)c1 (stereo not drawn),inactive
27,COc1ccc(-c2oc(/N=C/N3CCCC3)c(C#N)c2-c2ccc(OC)cc2)cc1,inactive

row,SMILES,B-score
1,Cc1cc(=O)oc2c3c(cc(OCC(=O)NCCC(=O)N[C@@H](C)C(=O)O)c12)OC(C)(C)CC3,inactive
2,COCCNC(=O)CN(Cc1ccco1)C(=O)CCC(=O)Nc1nccs1,inactive
3,CC(C)[C@H](NC(=O)N1CCn2c1nc1ccccc12)C(=O)NCCc1ccccc1,inactive
4,Cc1cc(Br)ccc1NC(=O)c1cnc(N2CCN(c3ccccn3)CC2)c2ccccc12,7 (active)
5,COc1cccc(N(CC(=O)NC2CCCC2)C(=O)Cn2nnc(-c3ccc(C)o3)n2)c1,inactive
6,CCOn1c(SC(C)C)nc2ccccc2c1=O,inactive
7,COc1cc(NC(=O)c2ccccc2NS(=O)(=O)c2ccc(Cl)s2)cc(OC)c1,8 (active)
8,CCOc1ccc2nc(NC(=O)c3cc([N+](=O)[O-])ccc3N3CCOCC3)sc2c1,inactive
9,O=C(NCCCN1CCCCC1)C1CC(=O)N(CCc2ccccc2)C1 (stereo not drawn),inactive
10,CCOC(=O)C1CCN(c2ncnc3c2oc2ccc(Br)cc23)CC1,9 (active)
11,CCCN1C(=O)C(Cc2nc3ccccc3c(=O)n2-c2ccccc2)c2cc(C)ccc21 (stereo not drawn),inactive
12,Oc1c(Br)cccc1/C=N/Nc1c(F)c(F)c(F)c(F)c1F,7 (active)
13,CCC(=O)Nc1nc(C)c(C(=O)Nc2cccc(Cl)c2)s1,inactive
14,Clc1ccc(C2[C@H]3CN(CC4CCCCC4)[C@H](c4ccccc4)C34CC2(c2cccnc2)C4)cn1 (stereo partly drawn),inactive
15,CC(Oc1ccc(F)cc1)C(=O)Nc1cc(S(=O)(=O)N2CCOCC2)ccc1N1CCN(C)CC1 (stereo not drawn),inactive
16,Oc1cccc(/C=N/Nc2ccc(Cl)nn2)c1O,inactive
17,COC(=O)C[n+]1cccc2ccccc21,8 (active)
18,O=C(CCN1c2ccccc2Sc2ccccc21)Nc1ccccc1,12 (active)
19,Cc1cccc(N2CCC(NCc3c(C(=O)N4CCCCC4)nc4c(C)cccn34)CC2)c1,inactive
20,CCOc1ccc(OCCSc2nc3ccccc3n2CC(=O)O)cc1,inactive
21,CCN(c1ccc(NC(=O)COC(=O)CCc2nc3ccccc3n2-c2ccccc2)cc1)C(C)C,inactive
22,CCN(CC)CCN(C(=O)c1cc(Cl)sc1Cl)c1nc2cc3c(cc2s1)OCO3,7 (active)
23,CN(CCOc1ccc(Br)cc1)CC(=O)Nc1cccc(S(=O)(=O)NC2=NCCC2)c1,inactive
24,COC1=CCC2([N+](=O)[O-])CN(CC(=O)O)CC1([N+](=O)[O-])C2 (stereo not drawn),inactive
25,O=C(Nc1nnc(COc2ccccc2)s1)Nc1ccccc1F,inactive
26,COC(=O)[C@@H](Cc1ccccc1)NC(=O)NCCc1ccccc1,inactive
